High-throughput results: PubChem, National Center for Advancing Translational Sciences (NCATS)
The list is not random: actives were taken first. Their share in the collection is about 11%.
FLuc inh: Firefly luciferase inhibition profiling of diverse chemical library using quantitative high-throughput screening; Luciferin 4-monooxygenase (Photinus pyralis), P08659; purified P. pyralis luciferase, luminescence, biochemical; Potency, µM (titrated, usually from 115 µM), most hits filed as inhibitors; 2.5% of 76,000 active; AID 1347043, 2019; also: nearly all actives have a fitted effect of over 65% in size
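Luminescence read by CCD imaging after purified firefly luciferase (10nM final) was added to substrate buffer holding 10uM D-luciferin and 10uM ATP, pH 7.5, pre-dosed with compound.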
NIH3T3 tox: Cytotoxic Profiling in NIH 3T3 Cell Line of Diverse Libraries Using Quantitative High-Throughput Screening | NIH 3T3 viability, CellTiter-Glo ATP luminescence, 48-72 h | 4.3% of 94,000 active | Potency, µM (doses to about 96.7 µM), hits mostly inhibitors; also: nearly all actives have a fitted effect of over 55% in size
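NIH 3T3 cells at 400 cells/well received 23 nL of compound by pintool and were incubated 48 or 72 h at 37 °C. Viability was read as ATP-coupled CellTiter-Glo luminescence.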
HEK293 tox: Cytotoxic Profiling in HEK 293 Cell Line of Diverse Libraries Using Quantitative High-Throughput Screening; HEK 293 viability, ATP luminescence (CellTiter-Glo), 48-72 h; Potency, µM (highest dose often 115 µM), usual class: inhibitors; 6.6% of 94,000 active; AID 1345083, 2018; also: nearly all actives have a fitted effect of over 60% in size
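Pintool-delivered compounds were incubated with HEK 293 cells (250 cells/well) at 37 degree Celsius for 48 or 72 hr. ATP-dependent luminescence (CellTiter-Glo) then reported remaining viable cells.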
hNpr1 antagonist: Natriuretic polypeptide receptor (hNpr1) antagonism - Primary qHTS | AID 1347048, 2019 | 1.6% of 76,000 active | Atrial natriuretic peptide receptor 1 (Homo sapiens), P16066 | Potency, µM (titrated, usually from 46.3 µM), most hits filed as inhibitors | HEK293 hNpr1 GloSensor cGMP, ANP-stimulated luminescence; calls by dose curve; also: nearly all actives have a fitted effect of over 60% in size
Target sequence (P16066 whole entry, looked up): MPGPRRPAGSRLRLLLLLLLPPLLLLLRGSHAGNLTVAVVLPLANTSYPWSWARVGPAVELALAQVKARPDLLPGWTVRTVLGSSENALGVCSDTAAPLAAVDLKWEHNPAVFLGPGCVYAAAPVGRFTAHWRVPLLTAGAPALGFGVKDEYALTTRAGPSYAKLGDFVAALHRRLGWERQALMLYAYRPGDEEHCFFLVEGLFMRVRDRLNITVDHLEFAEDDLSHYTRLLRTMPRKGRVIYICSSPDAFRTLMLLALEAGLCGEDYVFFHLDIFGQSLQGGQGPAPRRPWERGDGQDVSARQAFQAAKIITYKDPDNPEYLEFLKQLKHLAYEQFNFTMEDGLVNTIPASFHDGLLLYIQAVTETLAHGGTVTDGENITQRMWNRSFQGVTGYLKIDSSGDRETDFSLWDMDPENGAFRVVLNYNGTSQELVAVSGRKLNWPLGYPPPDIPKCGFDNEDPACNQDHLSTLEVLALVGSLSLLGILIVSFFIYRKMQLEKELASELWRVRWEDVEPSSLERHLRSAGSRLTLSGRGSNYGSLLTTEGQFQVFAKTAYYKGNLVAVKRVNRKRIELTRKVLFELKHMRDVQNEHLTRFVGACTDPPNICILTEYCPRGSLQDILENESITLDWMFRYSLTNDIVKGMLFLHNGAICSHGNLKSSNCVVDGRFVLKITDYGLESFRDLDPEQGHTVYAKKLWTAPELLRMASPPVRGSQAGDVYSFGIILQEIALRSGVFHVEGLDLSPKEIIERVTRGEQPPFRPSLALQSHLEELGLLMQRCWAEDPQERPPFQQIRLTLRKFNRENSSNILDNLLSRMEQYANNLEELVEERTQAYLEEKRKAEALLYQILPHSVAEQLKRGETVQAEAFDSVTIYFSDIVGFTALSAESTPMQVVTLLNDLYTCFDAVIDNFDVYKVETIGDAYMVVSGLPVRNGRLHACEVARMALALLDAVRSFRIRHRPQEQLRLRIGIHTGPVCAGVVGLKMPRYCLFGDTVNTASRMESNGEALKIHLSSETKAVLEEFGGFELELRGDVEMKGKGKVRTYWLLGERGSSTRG
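HEK293 cells stably expressing human Npr1 and cGMP GloSensor pGS-40F, loaded 2 h with 2% GloSensor reagent, given compound 30 min at room temperature. Luminescence read before and 20 min after 0.1 nM hNppA.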
Large screens that a line does not name were inactive. Unless noted, calls follow the shape of the dose curve; as a rule, active = well fitted curve in the direction sought with a large enough effect; inconclusive = small, poorly fitted or top-dose-only effect, or another doubt; inactive = no such curve, though single readings can be large; an effect the other way counts as inactive or inconclusive.

COc1ccc(N2CC3CCC(C2)N3C(C)=O)cc1	none (no result: FLuc inh, hNpr1 antagonist)
COc1ccc(C(=O)N2CCC(Oc3ccc(-c4noc(-c5ccccc5)n4)cc3)C2)cn1 (stereo unspecified)	FLuc inh inconclusive, hNpr1 antagonist 11µM
c1cnc2nc(C3CCN(CC4CCCCC4)C3)[nH]c2c1 (stereo unspecified)	FLuc inh 20µM, HEK293 tox inconclusive
C=CCOc1cccc(C(=O)N2CCC(Cc3ccc(OC)cc3)(C(=O)OCC)CC2)c1	NIH3T3 tox inconclusive, HEK293 tox inconclusive
CN1c2cc(C(=O)Nc3ccc(S(N)(=O)=O)cc3)ccc2C(=O)N2CCCCC21 (stereo unspecified)	none
CCCCn1c(=O)c(C(=O)N2CCN([S+](=O)([O-])c3cccs3)CC2)nc2cccnc21	none (no result: FLuc inh, hNpr1 antagonist)
Cc1nnc2ccc(N3CCCN(C(=O)Nc4ccc(Cl)cc4)CC3)nn12	none (no result: FLuc inh, hNpr1 antagonist)
CC1=C[C@@H](CNC(=O)c2ccccc2)[C@H](C(C)C)C[C@H]1Cc1nc2ccc(C)cc2[nH]1	NIH3T3 tox inconclusive, HEK293 tox 50µM
COC(=O)CNC(=O)c1nc2cccnc2n(C2CC2)c1=O	none (no result: FLuc inh, hNpr1 antagonist)
O=C(c1ccc(-c2cccs2)cc1)N1CCC(N[S+](=O)([O-])c2ccccc2)CC1	NIH3T3 tox inconclusive, HEK293 tox 45µM (no result: FLuc inh, hNpr1 antagonist)
O=C(Cc1cccc(F)c1)NCC(=O)N1CCCCCCNC(=O)CC1c1ccccc1 (stereo unspecified)	none
CCOc1ccccc1NC(=O)CC1CCCN(c2cnn(CC3CC3)c(=O)c2)C1 (stereo unspecified)	NIH3T3 tox 35µM, HEK293 tox inconclusive
Cn1ncc2c(C(=O)N3CCOCC3)cc(-c3ccc(Cl)cc3)nc21	none (no result: FLuc inh, hNpr1 antagonist)
COc1ccc(-c2nc(C(=O)N3CCN(c4ncccn4)CC3)n3ccccc23)cc1	FLuc inh inconclusive, HEK293 tox inconclusive
CCC(=O)N1CCC2(CC1)CC(N(Cc1ccccc1)C1CC1)CCO2 (stereo unspecified)	none
Cc1cccc(OCC2CCCN(C(=O)c3sc(C(C)C)nc3C)C2)c1 (stereo unspecified)	NIH3T3 tox inconclusive, HEK293 tox inconclusive
CCC1=C(C(=O)OC)C(c2ccccc2F)N2C(CC(=O)N3CCC(C)CC3)=CSC2=N1 (stereo unspecified)	NIH3T3 tox inconclusive, HEK293 tox inconclusive
CC(NC(=O)CCc1conc1-c1ccccc1)c1ccc(F)cc1 (stereo unspecified)	FLuc inh 18µM, HEK293 tox inconclusive
CCN1c2cc(C(=O)Nc3ccc(C)cc3)ccc2C(=O)N2CCCC21 (stereo unspecified)	none
COc1cccc(-c2cccc(C(=O)N3CCCC3C(=O)N(C)C)c2)c1 (stereo unspecified)	none (no result: FLuc inh, hNpr1 antagonist)
COc1ccc(-c2onc(C)c2C(=O)NCc2c(OC)cc(OC)cc2OC)cc1	NIH3T3 tox inconclusive, HEK293 tox 31.6µM
COCCN1Cc2[nH]nc(-c3cccc(OC)c3)c2CC1=O	NIH3T3 tox 100µM, HEK293 tox inconclusive
COc1ccc(-c2nn(-c3ccccc3)cc2CN2CCCC(C)(O)C2)c(F)c1 (stereo unspecified)	NIH3T3 tox inconclusive, HEK293 tox 89µM
COC(=O)C1=C(C)N=C2SC=C(CC(=O)N3CCCC3)N2C1c1ccccc1OC (stereo unspecified)	none
CCc1nc2c(c(-c3ccc(Cl)cc3)n1)CCN(Cc1cccn1C)CC2	NIH3T3 tox inconclusive, HEK293 tox inconclusive
CC(=O)N1CCCN(Cc2ccc3c(c2)OCO3)c2ccccc21	NIH3T3 tox inconclusive, HEK293 tox inconclusive
CN(C)C(=O)C1CCN(Cc2ccccc2-c2ccccc2F)CC1	NIH3T3 tox inconclusive (no result: FLuc inh, hNpr1 antagonist)
O=C(Nc1ccccc1)N1CCN(C(=O)c2cccc(-c3ccccn3)c2)CC1	none (no result: FLuc inh, hNpr1 antagonist)
COc1ccc(-n2cc(CN3CCC(CO)CC3)c(-c3cccc(F)c3)n2)cc1	NIH3T3 tox 79µM, HEK293 tox inconclusive
O=C(NCc1ccccc1C(F)(F)F)C1CCCN(c2cnn(Cc3ccccc3)c(=O)c2)C1 (stereo unspecified)	NIH3T3 tox inconclusive, HEK293 tox 45µM
COCC1(C(=O)N2CCOC(c3ccc4cc(OC)ccc4c3)C2)CCC1 (stereo unspecified)	FLuc inh 20µM, NIH3T3 tox inconclusive, HEK293 tox inconclusive
CCS(=O)(=O)Nc1ccc(C2(C(=O)Nc3cccc(F)c3C)CCCCC2)cc1	NIH3T3 tox inconclusive, HEK293 tox 40µM
COc1ncccc1-c1cnc2[nH]cc(CC(=O)Nc3nc(C)cs3)c2c1	NIH3T3 tox 31.6µM, HEK293 tox 35.5µM, hNpr1 antagonist inconclusive
COc1cccc(-c2cc(C3CCN(C(=O)Nc4cc(C)cc(C)c4)CC3)[nH]n2)c1	NIH3T3 tox inconclusive, HEK293 tox 39.8µM
O=C(C1CCCN([S+](=O)([O-])c2cccc(C(F)(F)F)c2)C1)N1CCCC(c2nc3ccncc3[nH]2)C1 (stereo unspecified)	NIH3T3 tox inconclusive, HEK293 tox 45µM (no result: FLuc inh, hNpr1 antagonist)
CC(=O)Nc1cccc(-c2ccnc(-c3nnc(C)n3CCN3CCOCC3)c2)c1	NIH3T3 tox inconclusive
CCc1nc2c(c(-c3ccc(O)cc3)n1)CN(Cc1ccccc1)CC2	NIH3T3 tox inconclusive, HEK293 tox inconclusive
CCN1C(=O)C2(CCN(S(=O)(=O)c3ccc(C(F)(F)F)cc3)CC2)c2ccccc21	HEK293 tox 32µM
COc1ccc(CC(=O)N[C@@H]2CN(c3ccccn3)C[C@H]2CN(C)C)cc1OC	none
CNC(=O)[C@@H]1C[C@H](Oc2cccnc2)CN1C(=O)c1nccc2ccccc12	none
O=C(Nc1cc(C2CC2)nn1-c1ccccc1)c1ccc(Cl)cc1	none (no result: FLuc inh, hNpr1 antagonist)
O=C(CC1CCCN(c2cnn(CC3CC3)c(=O)c2)C1)Nc1ccccc1F (stereo unspecified)	NIH3T3 tox inconclusive
O=C(C1CCCN([S+](=O)([O-])c2cccs2)C1)N1CCC(N2CCOC2=O)CC1 (stereo unspecified)	none (no result: FLuc inh, hNpr1 antagonist)
CC(=O)N[C@H]1CCN(C(=O)C[C@@H]2[C@H](O)CCC3[C@](C)(CO)[C@H](OC(=O)Nc4cccc(F)c4)CC[C@]32C)C1 (stereo partly specified)	none
O=C(C1CCCN([S+](=O)([O-])c2cccc(C(F)(F)F)c2)C1)N1CCC(c2nc3ccncc3[nH]2)C1 (stereo unspecified)	none (no result: FLuc inh, hNpr1 antagonist)
COc1ccc(-c2cc(-c3ccccc3O)cn3cncc23)cc1	NIH3T3 tox inconclusive, HEK293 tox 100µM
CC(=O)NCCNC(=O)[C@@H]1Cc2cn(Cc3c(C)noc3C)c3cccc(c23)[C@H](CC(C)C)N1	HEK293 tox inconclusive
COc1ccc(C(=O)N2CCC(c3n[nH]c(=O)n3-c3ccc(C)cc3)CC2)cn1	NIH3T3 tox 28µM
Cc1noc(C)c1C(=O)N1C[C@@H](COCC2CC2)[C@H](c2ccccn2)C1	none
